Data on 40 molecules can be found in PubChem BioAssay (Tox21).

Results filed as inconclusive are left out. A number with no mark means an inactive call. Calls follow the shape of the dose curve; as a rule, active = well fitted cell-killing curve with a large enough effect in the repeat runs (not every such curve was filed as active); inconclusive = weak or mixed curves, or effect the other way; inactive = no such curve, though single readings can be large or run the other way.
% is scaled to controls: 0 for no effect and ±100 for the full control effect.

The test is described as follows: qHTS assay to identify small molecule antagonists of the farnesoid-X-receptor (FXR) signaling pathway - cell viability counter screen (AID 743221). Also: nearly all actives have a fitted effect of over 50% in size. Conditions: FXR-bla HEK293T viability, CellTiter-Glo luminescence, 16 h; series mostly up to 62.6 µM; activity change, negative = cytotoxicity: at the top concentration. The source says: National Center for Advancing Translational Sciences [NCATS]
NIH Chemical Genomics Center [NCGC]
U.S. Environmental Protection Agency [EPA]
National Institutes of Environmental Health Sciences [NIEHS]
National Toxicology Program [NTP]
U.S. Food and Drug Administration [FDA]
The farnesoid-X-receptor (FXR), a nuclear hormone receptor, is highly expressed in liver, intestine, kidney and adrenal cortex. Natural ligands of FXR are the bile acids (Cholic acid, Chenodeoxy cholic acid etc). FXR is an important regulator of diverse metabolic pathways, including the bile acid homeostasis, lipid and glucose metabolisms. FXR regulates the expression of target genes by binding either as a monomer or as a heterodimer with the retinoid X receptor (RXR). Numerous studies have reported that FXR exerts protective function during cholestasis, diabetes, liver regeneration, and cancer. To identify compounds that inhibit FXR signaling, GeneBLAzer FXR-UAS-bla HEK 293T cell line (Invitrogen, Carlsbad, CA) containing a beta-lactamase reporter gene under the control of a UAS response element was used to screen the Tox21 10K compound library. The cytotoxicity of the Tox21 compound library against the FXR-bla cell line was tested in parallel by measuring the cell viability using CellTiter-Glo assay in the same wells.
Tox21 Assay Protocol Summary:
FXR-bla cells were dispensed at 5000 cells/5uL/well in 1536-well black wall/clear bottom plates using a Multidrop Combi (Thermo Fisher Scientific, Waltham, MA) dispenser. After the assay plates were incubated at 37 C and 5% CO2 for 5 h, 23 nL of compounds dissolved in DMSO, positive controls or DMSO only was transferred to the assay plate by a Pintool station (Kalypsys, San Diego, CA), followed by addition of 1 uL Chenodeoxycholic acid (50 uM, final concentration in the wells). The assay plates were incubated at 37C for 16 h. After 1 uL of LiveBLAzerTM B/G FRET substrate was added using a Bioraptr Flying Reagent Dispenser (FRD) workstation (Beckman Coulter, Indianapolis, IN), the plates were incubated at room temperature for 2 h, and fluorescence intensity was measured by an Envision plate reader (PerkinElmer, Shelton, CT). For cell viability readout that measures cytotoxicity, 4uL/well of CellTiter-Glo reagent was added into the assay plates using a Bioraptr FRD. After 30 min incubation at room temperature, the luminescence intensity in the plates was measured using a ViewLux plate reader (PerkinElmer).
Consider `COc1ccc(/C=C/c2cc(OC)cc(=O)o2)cc1`, for which the “activity change, negative = cytotoxicity” value was -2.04%. Next, `Nc1ccc(F)cc1F`: 3.32% [at 81.1 µM]; `CCOc1ccccc1O`: -15.9%; `O=C1OC(=O)C2CC=CCC12` (stereo not given): 0.0295% [at 81.1 µM]. With `OCCCO`, the “activity change, negative = cytotoxicity” value was -0.136% [at 81.1 µM].

Consider `O=C(OCCN1CCOCC1)c1cccnc1Nc1cccc(C(F)(F)F)c1`, for which the “activity change, negative = cytotoxicity” value is -5.23%.

Turning to `CCCCC(CC)COCCC#N` (stereo not given), the “activity change, negative = cytotoxicity” value was -10.8%. Turning to `CCCCOC(=O)CC#N`, the “activity change, negative = cytotoxicity” value was -0.87% [at 81.1 µM]. With `CC1(C)CC(O)CC(C)(C)N1[O]`, the “activity change, negative = cytotoxicity” value is -0.279%. `CCOc1cc(OCC)c(C(C)=O)cc1OCC`: the “activity change, negative = cytotoxicity” value is -1.08%.

`Clc1nc2ccccc2nc1Cl`: the “activity change, negative = cytotoxicity” value is 4.43% [at 81.1 µM]. Next, `COc1ccc(C(=O)Nc2ccccc2)cc1[N+](=O)[O-]`: -1.49% [at 81.1 µM]; `C[C@H]1C[C@H]2[C@@H]3CCC4=CC(=O)C=C[C@]4(C)[C@@]3(F)[C@@H](O)C[C@]2(C)[C@@]1(O)C(=O)COP(=O)(O)O`: -4.88%.

For the molecule `C=CC(=O)NC(C)(C)C`, the “activity change, negative = cytotoxicity” value was 12.9%. On to `C[C@]12CCC(=O)C=C1[C@@H]1C[C@@H]1[C@H]1[C@@H]3[C@@H]4C[C@@H]4[C@@]4(CCC(=O)O4)[C@@]3(C)CC[C@@H]12`, for which the “activity change, negative = cytotoxicity” value is -3.25%. Turning to `Cc1cc(SC2=C(O)C[C@@](CCc3ccc(N)cc3)(C(C)C)OC2=O)c(C(C)(C)C)cc1CO`, the “activity change, negative = cytotoxicity” value was -2.93%.

Regarding `CC(C)=CCC[C@H](C)CCO`, the “activity change, negative = cytotoxicity” value was -0.718%. As for `Cc1cc(C)c(C)c(O)c1`, the “activity change, negative = cytotoxicity” value is -5.21%. To `CCCCCCC/C=C/C=O` belongs -11.9%; to `CC(C)CCCCCOC(=O)CS`, -16.7%. Regarding `CC(=O)Oc1cccc2c1C(=O)c1c(OC(C)=O)cc(C(=O)O)cc1C2=O`, the “activity change, negative = cytotoxicity” value was -14.9%. Regarding `CC(=O)Nc1ccccc1O`, the “activity change, negative = cytotoxicity” value is 5.74%.

For `C1CCN(CN2CCCCC2)CC1`, the “activity change, negative = cytotoxicity” value was 4.56%. Turning to `Cc1c(Cl)cccc1Nc1ccccc1C(=O)O`, the “activity change, negative = cytotoxicity” value was 0.124%.

`C[C@H](CN1CCCC1)C(=O)c1ccc(C(F)(F)F)cc1`: the “activity change, negative = cytotoxicity” value is 0.84%. Next, `N#Cc1ccc(CC(=O)c2cccc(C(F)(F)F)c2)cc1`: 4%; `Clc1cc(Cl)c2c(c1)N=C1CCCCCN1C2`: -13.6%; `O=[N+]([O-])c1ccccc1CCO`: 1.34% [at 81.1 µM]. Take `Cc1ccc(NC=O)c(C)c1`: the “activity change, negative = cytotoxicity” value was 2.45%. To `O=c1[nH][nH]c2ccccc12` belongs 6.22% [at 81.1 µM]; to `O=C(NC1CCN(CCc2c[nH]c3ccccc23)CC1)c1ccccc1`, -2.59%; to `CCCN(C1CCN(C(=O)C2CCNCC2)CC1)[C@@H]1CCc2ccc(OC)cc2C1`, 3.8%. Regarding `c1ccc(CN(Cc2ccccc2)Cc2ccccc2)cc1`, the “activity change, negative = cytotoxicity” value was -5.35%. To `CCCCCCCCCCCCN1CCOCC1` belongs -0.328%; to `CC(C)CCCCCCCOC(=O)c1ccc(C(=O)OCCCCCCCC(C)C)c(C(=O)OCCCCCCCC(C)C)c1`, -6.42%; to `CCCCCO`, 0.332%.

With `O=C(O)CCc1nc2ccccc2[nH]1`, the “activity change, negative = cytotoxicity” value was 7.85%. To `O=C(O)c1ccc(O)c(O)c1` belongs -3%; to `O=C(O)COCC(=O)O`, 13.6% [at 81.1 µM]; to `C=CC(O)CCCCC` (stereo not given), -2.15%.
